# GLP1R ag: agonists of human GLP-1 receptor | actives 0.007% (n = 380,000) | Potency, µM (top dose mostly 45.6 µM), without a hit: at the highest dose activation, actives largely listed as activators | HEK293 GLP-1R CRE-luciferase, luminescence, 4-6 h; cells express a hypersensitive GLP-1R form | P43220; also: potency is read from the fitted curve at half-maximal effect; % of control where 0% means no effect
# Target sequence (P43220 whole entry, looked up): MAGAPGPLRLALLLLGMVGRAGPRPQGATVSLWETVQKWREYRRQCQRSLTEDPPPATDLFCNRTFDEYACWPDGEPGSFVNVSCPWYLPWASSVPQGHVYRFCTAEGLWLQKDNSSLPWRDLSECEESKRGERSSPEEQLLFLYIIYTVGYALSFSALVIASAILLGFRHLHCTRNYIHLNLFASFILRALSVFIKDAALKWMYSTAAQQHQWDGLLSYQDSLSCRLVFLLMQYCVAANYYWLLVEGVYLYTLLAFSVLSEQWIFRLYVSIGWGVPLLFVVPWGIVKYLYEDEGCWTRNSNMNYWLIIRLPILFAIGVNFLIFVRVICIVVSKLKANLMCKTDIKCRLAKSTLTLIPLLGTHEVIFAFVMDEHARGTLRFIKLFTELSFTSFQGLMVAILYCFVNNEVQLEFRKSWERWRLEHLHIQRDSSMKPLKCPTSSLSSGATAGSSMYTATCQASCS
# DRD3 agonist: agonists of human D3 dopamine receptor. D3R DiscoveRx beta-arrestin cells, luminescence, 90 min. max activation, %. actives 0.58% (n = 410,000); in the data active = max activation above about 30%; also: 0% is about no effect
#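 Agonist mode: compounds and dopamine controls were applied to plated cells for 90 min at 37 degrees C after an overnight attachment at 1500 cells/well. Luminescent read-out followed 30 - 60 minutes at room temperature with DiscoveRx detection reagent.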
# DRD3 antagonist: antagonists of human D3 dopamine receptor | actives 2.5% (n = 360,000) | max response, negative = inhibition, % | P35462 | AID 652054 | D3R cells, DiscoveRx beta-arrestin luminescence, antagonist mode; stronger effect = lower value; in the data active = max response below about -50%; inconclusive = no clear call, values can overlap the other calls; also: % is scaled to controls: 0 for no effect and ±100 for the full control effect
#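 Cells plated overnight at 1500 cells/well, then exposed to library compounds with dopamine controls for 90 minutes at 37 degrees C. DiscoveRx reagent added for 30–60 minutes at room temperature; luminescence read, quantitative HTS format.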
# GLP-1R inv ag: GLP-1 receptor (human) inverse agonism; P43220; HEK293 GLP-1R CRE-luciferase, luminescence, 24 h; GLP-1R form is constitutively active; Potency, µM (highest dose often 38.3 µM), without a hit: top-dose activity change, negative = inhibition, most hits filed as inhibitors; actives 1.6% (n = 410,000); AID 624417; also: potency is read from the fitted curve at half-maximal effect; % is scaled to controls: 0 for no effect and ±100 for the full control effect; nearly all actives have a fitted effect of over 55% in size
#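 Inverse agonists were sought by their lowering of basal cAMP reporter luciferase output in HEK293 cells stably carrying constitutively active human GLP-1R, after 24 h compound treatment.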
# * = called active by the depositor; ? = inconclusive; nt = no result given; ! = a repeat was not active; [ ] = dose if it differs, or a comment. This is a sample that favours compounds with a hit; in the whole collection about 4.3% have one here. Unless noted, calls follow the shape of the dose curve; as a rule, active = well fitted curve in the direction sought with a large enough effect; inconclusive = small, poorly fitted or top-dose-only effect, or another doubt; inactive = no such curve, though single readings can be large; an effect the other way counts as inactive or inconclusive.
SMILES,GLP1R ag,DRD3 agonist,DRD3 antagonist,GLP-1R inv ag
COc1cccc(N2CC(NC(=O)c3cccs3)CC2=O)c1 (centres undefined),nt,-7,nt,0%
COc1ccc(OC)c(NC(=O)CSc2nc3ccccc3c(=O)n2CCC(=O)NC2CCCCC2)c1,nt,-17,nt,9%
COC(=O)[C@]1(Cc2ccccc2)N[C@H](CN(C)C(=O)NC(C)C)[C@@H]2C(=O)N(Cc3ccccc3)C(=O)[C@@H]21,5%,-1,-21,-5%
CN(C)S(=O)(=O)c1ccc2c(c1)c(=O)c(C(=O)N1CCN(c3cccc(Cl)c3)CC1)cn2C,-1%,-10,nt,-15%
CCN(CC)CCCN(Cc1cc2cc(OC)ccc2[nH]c1=O)C(=O)Nc1ccc(F)cc1,14%,-8,?,4.5µM*
O=C(c1c(F)cccc1F)N1CCCC(c2nc(-c3ccc(Cl)cc3)no2)C1 (centres undefined),5%,15,17,?
CC1(C)Cc2c(cnn2-c2ccccc2)C(=O)/C1=N\NC(=O)c1ccccc1O,-12%,6,34,11µM*
CN1CCc2cccc3c2C1Cc1ccc(O)c(O)c1-3 (centres undefined),-3%,123*,65,17%
O=Nc1ccc(O)c2ncccc12,1%,-13,?,?
COc1ccc2c(CN3CCCC3)cc(=O)oc2c1,5%,-10,5,25%
Cc1ccc(S(=O)(=O)c2nc(S(C)(=O)=O)sc2N2CCCCC2C)cc1 (centres undefined),-3%,-4,-10,3.5µM*
NS(=O)(=O)c1ccc(NC2=CC(=O)C(=O)c3ccccc32)cc1,3%,-7,-53*,-15%
CCOC(=O)NC(NCc1ccccc1)(C(F)(F)F)C(F)(F)F,1%,6,6,0%
Cc1ccc(S(=O)(=O)c2nc(S(=O)(=O)c3ccc(C)cc3)c(N3CCN(CCO)CC3)s2)cc1,2%,-18,-92*,?
COc1cccc(/C=C2\SC(=S)N(CCCC(=O)N(CCO)c3ccccc3)C2=O)c1,3%,4,-2,4.5µM*
Cc1cc(NC(=O)CNCC(c2ccccc2)N(C)C)c([N+](=O)[O-])cc1C (centres undefined),5%,3,-54*,-16%
Fc1ccccc1C1c2cccn2CCN1C(=S)Nc1ccc(Br)cc1 (centres undefined),-5%,-21,-64*,4.5µM*
Cc1nc2c(-c3ccc(F)cc3)cnn2c(N)c1-c1ccc(F)cc1,16%,15,?,2µM*
CC1(Oc2ccccc2)CCN(Cc2csc3ccccc23)C1 (centres undefined),21%,-10,-83*,?
COc1ccc(C)cc1NC(=O)CN(c1ccccc1F)S(C)(=O)=O,1%,-2,-5,2%
CC(C)C(c1nnnn1CC1CCCO1)N1CCN(Cc2ccc3c(c2)OCO3)CC1 (centres undefined),-7%,1,-23,7%
O=C(NCCN1CCOCC1)c1ccc(Cl)c(Cl)c1,13%,-23,-20,18%
Cc1ccc(-c2nnc(Nc3ccc(OCC(N)=O)cc3)c3ccccc23)cc1S(=O)(=O)N(C)C,nt,0,nt,50%
Cc1ccc(Cl)cc1-n1c(=O)cc(N2CCN(c3ccc(F)cc3)CC2)[nH]c1=O,nt,9,nt,-21%
c1ccc(COc2cccc(CN3CCc4ccccc4C3)c2)cc1,13%,-23,-87*,14%
SMILES,GLP1R ag,DRD3 agonist,DRD3 antagonist,GLP-1R inv ag
CCCCN(CCCC)C1=C(C(=O)c2ccccc2)N(CC)S(=O)(=O)c2ccccc21,-4%,-6,nt,-15%
O=c1cc(-c2ccc(O)c(O)c2)oc2cc(O[C@@H]3O[C@H](CO)[C@@H](O)[C@H](O)[C@H]3O)cc(O)c12,5%,9,-14,5%
CCOCCSc1c(C)cnc2c1c(=O)n(C)c(=O)n2C,nt,-1,nt,-14%
CCCCC1=CC2=C(c3ccco3)C(=O)C(C)(OC(=O)c3ccc(OC)cc3)C(=O)C2=CN1C1CCCCC1 (centres undefined),-2%,-39,-91*,?
Cc1ccc(S(=O)(=O)NCCc2csc3nc(-c4ccccc4C)nn23)cc1,-1%,-17,nt,10%
Cc1cccc(-c2nc(CN3CCCC(C(=O)NC4CCCCC4)C3)c(C)o2)c1 (centres undefined),4%,-24,-11,3.5µM*
O=C(Cn1c(=O)n(Cc2ccco2)c(=O)c2oc3ccccc3c21)Nc1ccc(F)cc1F,nt,-7,nt,18%
O=C(Nc1ccc(C(F)(F)F)cc1Cl)c1ccc(Cn2cc(Br)cn2)o1,22%,-1,-75*,?
COc1cccc(NC(=O)Nc2ccc(C(C)(C)C)cc2)c1,9%,2,6,6.3µM*
O=C(Nc1nccs1)c1nc[nH]c1C(=O)N1CCN(c2ccccc2)CC1,-2%,31*,-9,15%
CCOC(=O)CSc1nc2ccccc2c(=O)n1CCN1CCOCC1,0%,6,17,-16%
CCCOc1ccccc1C1Oc2nc(SC)nnc2-c2ccccc2N1C(C)=O (centres undefined),-6%,4,nt,9%
COc1ccc(NC(=O)C2Cc3cc(S(=O)(=O)N4CCCCC4)ccc3N2C(C)=O)cc1Cl (centres undefined),-3%,-1,-9,10µM*
Clc1ccc(OCCCCN2CCCCC2)cc1,2%,-25,-62*,-25%
CN1CCN(CCCNC(=O)Cn2ncc3c4ccccc4n(C)c3c2=O)CC1,-8%,0,-1,10%
Cc1ccc(CNC(=O)CNC(=S)N(Cc2ccccc2)Cc2ccccc2F)cc1,10%,-8,-29,10µM*
O=C(CSc1nnc(-c2cnccn2)n1Cc1ccco1)c1ccc(Cl)cc1,-3%,-9,-63*,7%
CCN(c1ccccc1)S(=O)(=O)c1ccc(C(=O)NCC(=O)Nc2ccc(F)c(F)c2F)cc1,-7%,-9,-97*,?
CCOC(=O)c1cc(OC(=O)c2ccc(OC)c(OC)c2)n(-c2ccccc2)n1,-2%,7,nt,15%
CCC1CCCCN1C(=O)CSc1nnc(-c2c[nH]c3ccccc23)o1 (centres undefined),5%,-7,-24,11µM*
CN1CCC(N(C)C(=O)c2sc3cc(F)ccc3c2Cl)CC1,3%,-7,-28,7.1µM*
O=C(CN1C(=O)C2(SCC(=O)N2c2cccc(F)c2)c2ccccc21)NCc1ccccc1Cl (centres undefined),-1%,-5,nt,8.9µM*
CCOC(=O)c1c(-c2ccccc2)oc2ccc(NS(=O)(=O)c3cc(C)c(C)cc3C)cc12,nt,-5,nt,4.5µM*
Cc1c(C(=O)Nc2ccc(F)cc2)oc2ccc(S(=O)(=O)N3CCCC3)cc12,-9%,1,0,-3%
COCCCNC(=O)c1cc2c(=O)n3cccc(C)c3nc2s1,-4%,32*!,-3,37%
CC(C)(C)NC[C@@H](O)COc1ccccc1C1CCCC1,5%[19.8 µM],nt,nt,nt
CCc1ccc(NC(=O)CCCc2nnc3n(C(C)CC)c(=O)c4sccc4n23)cc1 (centres undefined),nt,-3,nt,-5%
